Screening results (PubChem BioAssay)
Most compounds without a hit are left out; they make up all but 0.83% or so of the library.
OTUD3 block: inhibitors of human OTUD3 deubiquitinase; inhibition, % at 25 µM; Q5T2D3; 0.7% of 47,000 active; purified OTUD3, Ub-rhodamine fluorescence, 2 h; AID 1645858
USP7 block: human USP7 deubiquitinase inhibition | 0.3% of 47,000 active | inhibition, % at 20 µM | purified USP7, Ub-rhodamine cleavage fluorescence | Q93009 | AID 1645854
UCHL1 block: human UCHL1 deubiquitinase inhibition; 0.2% of 47,000 active; inhibition, % at 20 µM; purified UCHL1, Ub-rhodamine cleavage fluorescence; P09936
Numbers without * were called inactive. Rule as the data show it: active = inhibition above about 30%; inactive = the rest.

SMILES	OTUD3 block	USP7 block	UCHL1 block
CC1=C(O)C(=O)C=C2C1=CC=C1[C@@]2(C)CC[C@@]2(C)[C@@H]3C[C@](C)(C(=O)O)CC[C@]3(C)CC[C@]12C	25.7	34.8*	12.1
O=C(NCc1cccnc1)[C@H]1CO[C@H]2CCN(C3CCC3)C[C@H]2C1	2.7	0.0	0.8
COc1cccc(CN2CCC3(CC2)OC(=O)Nc2ccccc23)c1	-19.1	-10.3	-9.4
CC(C)=CCOC(C)(C)[C@H]1OC2CC[C@@]3(C)C(CCC4Cc5c([nH]c6ccccc56)[C@@]43C)C23OC3[C@@H]1O (some centres undefined)	60.9*	39.3*	7.1
Cc1cc(C)c2c(=O)[nH]c(C3CCCNC3)cc2c1 (centres undefined)	-29.3	-1.6	-0.9
CC(C)=CCCC1(C)C=Cc2c(O)c3c(c(CC=C(C)C)c2O1)OC12C(=CC4CC1C(C)(C)OC2(C/C=C(/C)C(=O)O)C4=O)C3=O (centres undefined)	69.4*	66.9*	15.4
CCCn1c(C)cc(C(=O)COC(=O)C(O)(c2ccccc2)c2ccccc2)c1C	8.4	3.5	1.3
O=C1c2c(O)c(Cl)cc3c2[C@@]2(Oc4cc(Cl)c(O)c5c4[C@]3(O2)[C@@H]2O[C@@H]2C5=O)[C@@H]2O[C@H]12	83.5*	92.9*	92.1*
O=C(c1cn2ccnc(-c3ccccc3)c2n1)N1CCC2(CC1)OCCO2	3.8	3.1	2.8
O=C(NCc1cccnc1)c1cccn(Cc2ccc(Cl)cc2)c1=O	6.8	-5.4	0.9
Cc1ccc(C)c(Cn2cccc(C(=O)Nc3ccccn3)c2=O)c1	15.2	-5.0	2.4
CCOC(=O)C1CCN(C(=O)COc2cc(C)cc3oc(=O)c4c(c23)CCCC4)CC1	-9.9	-12.0	0.6
